{"source": "the supplement of paper PMC12669032", "key": {"[1]": {"system": "Roseburia intestinalis", "assay": "growth AUC relative to DMSO control (median of replicates) (fraction); higher = more growth (less inhibition), active = hit call of the paper", "conditions": "20 µM; 24 h", "summary_of_the_method": "(§1)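 Gut bacterial monocultures were grown anaerobically at 37 °C in mGAM from a starting OD600 of 0.05 with 20 µM compound (1% DMSO), in round-bottom 96-well plates under pierced gas-permeable seals, and OD600 was read hourly for 24 h. With the minimum OD set to 0, area under the growth curve was normalised to the plate median of solvent-only wells, or to row and column medians on the industrial chemical plate. Each value is the median of three biological replicates grown on separate days.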"}, "[2]": {"system": "Streptococcus salivarius", "assay": "growth AUC relative to DMSO control (median of replicates) (fraction); higher = more growth (less inhibition), active = hit call of the paper", "conditions": "20 µM; 24 h", "summary_of_the_method": "as §1"}}, "note": "Unmarked numbers belong to inactive results.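 How the source made its calls: active = AUC reduced over 20% with Padj below 0.05 in at least 2 of 3 replicates; inactive = otherwise.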"}
{"smiles": "CNC(=O)c1cc(C#N)cc(C)c1NC(=O)c1cc(Br)nn1-c1ncccc1Cl", "values": [{"measurement": "growth AUC", "setting": "[1]", "value": 0.961}, {"measurement": "growth AUC", "setting": "[2]", "value": 1.04}]}
{"smiles": "CCCCOCN(C(=O)CCl)c1c(CC)cccc1CC", "values": [{"measurement": "growth AUC", "setting": "[1]", "value": 0.97}, {"measurement": "growth AUC", "setting": "[2]", "value": 0.915}]}
{"smiles": "CCOc1nc(NC)nc(NC(=O)NS(=O)(=O)c2ccccc2C(=O)OC)n1", "values": [{"measurement": "growth AUC", "setting": "[1]", "value": 0.992}, {"measurement": "growth AUC", "setting": "[2]", "value": 1.03}]}
{"smiles": "N#Cc1sc2c(=O)c3ccccc3c(=O)c=2sc1C#N", "values": [{"measurement": "growth AUC", "setting": "[1]", "value": 1}, {"measurement": "growth AUC", "setting": "[2]", "value": 0.908}]}
{"smiles": "CCc1cccc(C)c1N(C(=O)CCl)[C@@H](C)COC", "values": [{"measurement": "growth AUC", "setting": "[1]", "value": 1.03}, {"measurement": "growth AUC", "setting": "[2]", "value": 1.02}]}
{"smiles": "CCN(C(=O)n1nnn(-c2ccccc2Cl)c1=O)C1CCCCC1", "values": [{"measurement": "growth AUC", "setting": "[1]", "value": 0.938}, {"measurement": "growth AUC", "setting": "[2]", "value": 0.971}]}
{"smiles": "C[N+]1(C)CCCCC1.[Cl-]", "values": [{"measurement": "growth AUC", "setting": "[1]", "value": 0.975}, {"measurement": "growth AUC", "setting": "[2]", "value": 0.99}]}
{"smiles": "CNC(=O)Oc1cc(C)c(S(C)(=O)=O)c(C)c1", "values": [{"measurement": "growth AUC", "setting": "[1]", "value": 0.967}, {"measurement": "growth AUC", "setting": "[2]", "value": 0.945}]}
{"smiles": "CC1(C)C(C=C(Cl)Cl)[C@@H]1C(=O)O[C@@H](C#N)c1ccc(F)c(Oc2ccccc2)c1", "note": "(stereo not given in full)", "values": [{"measurement": "growth AUC", "setting": "[1]", "value": 0.916}, {"measurement": "growth AUC", "setting": "[2]", "value": 1}]}
{"smiles": "CC(C)=CC1C(C(=O)OC(C#N)c2cccc(Oc3ccccc3)c2)C1(C)C", "note": "(mixture of isomers)", "values": [{"measurement": "growth AUC", "setting": "[1]", "value": 0.893}, {"measurement": "growth AUC", "setting": "[2]", "value": 0.988}]}
{"smiles": "CC(C)(COCc1cccc(Oc2ccccc2)c1)c1ccc(OC(F)(F)Br)cc1", "values": [{"measurement": "growth AUC", "setting": "[1]", "value": 1.05}, {"measurement": "growth AUC", "setting": "[2]", "value": 0.966}]}
{"smiles": "CCCC(Cn1cncn1)c1ccc(Cl)cc1Cl", "note": "(stereo not given)", "values": [{"measurement": "growth AUC", "setting": "[1]", "value": 1.02}, {"measurement": "growth AUC", "setting": "[2]", "value": 0.915}]}
{"smiles": "C[N+](C)(C)CCCl.[Cl-]", "values": [{"measurement": "growth AUC", "setting": "[1]", "value": 0.994}, {"measurement": "growth AUC", "setting": "[2]", "value": 1.03}]}
{"smiles": "CN(C)C(=O)Nc1ccc(Cl)cc1", "values": [{"measurement": "growth AUC", "setting": "[1]", "value": 0.979}, {"measurement": "growth AUC", "setting": "[2]", "value": 0.971}]}
{"smiles": "C#CCOc1ccc(CCNC(=O)C(OCC#C)c2ccc(Cl)cc2)cc1OC", "note": "(stereo not given)", "values": [{"measurement": "growth AUC", "setting": "[1]", "value": 0.959}, {"measurement": "growth AUC", "setting": "[2]", "value": 0.984}]}
{"smiles": "OC(c1ccc(F)cc1)(c1cncnc1)c1ccccc1Cl", "note": "(stereo not given)", "values": [{"measurement": "growth AUC", "setting": "[1]", "value": 0.975}, {"measurement": "growth AUC", "setting": "[2]", "value": 0.996}]}
{"smiles": "O=C(NC(=O)c1c(F)cccc1F)Nc1ccc(CO/N=C(\\c2ccc(Cl)cc2)C2CC2)cc1", "values": [{"measurement": "growth AUC", "setting": "[1]", "value": 0.968}, {"measurement": "growth AUC", "setting": "[2]", "value": 0.996}]}
{"smiles": "O=[N+]([O-])c1cc(C(F)(F)F)c(Cl)c([N+](=O)[O-])c1Nc1ncc(C(F)(F)F)cc1Cl", "values": [{"measurement": "growth AUC", "setting": "[1]", "value": 0.989}, {"measurement": "growth AUC", "setting": "[2]", "value": 0.822}]}
{"smiles": "O=[N+]([O-])NC1=NCOCN1Cc1cnc(Cl)s1", "values": [{"measurement": "growth AUC", "setting": "[1]", "value": 0.941}, {"measurement": "growth AUC", "setting": "[2]", "value": 0.85}]}
{"smiles": "O=C(NC(=O)c1c(F)cccc1F)Nc1cc(Cl)c(Oc2ncc(C(F)(F)F)cc2Cl)c(Cl)c1", "values": [{"measurement": "growth AUC", "setting": "[1]", "value": 1.11}, {"measurement": "growth AUC", "setting": "[2]", "value": 0.98}]}
{"smiles": "Cc1ccccc1CO[C@@H]1C[C@@]2(C(C)C)CC[C@]1(C)O2", "note": "(mixture of isomers)", "values": [{"measurement": "growth AUC", "setting": "[1]", "value": 0.978}, {"measurement": "growth AUC", "setting": "[2]", "value": 0.97}]}
{"smiles": "CCC(C)Nc1c([N+](=O)[O-])cc(C(C)(C)C)cc1[N+](=O)[O-]", "note": "(stereo not given)", "values": [{"measurement": "growth AUC", "setting": "[1]", "value": 0.927}, {"measurement": "growth AUC", "setting": "[2]", "value": 1.04}]}
{"smiles": "CC1(C)C(C=C(Cl)Cl)C1C(=O)OC(C#N)c1cccc(Oc2ccccc2)c1", "note": "(mixture of isomers)", "values": [{"measurement": "growth AUC", "setting": "[1]", "value": 0.945}, {"measurement": "growth AUC", "setting": "[2]", "value": 0.936}]}
{"smiles": "CCC1COC(Cn2cncn2)(c2ccc(Cl)cc2Cl)O1", "note": "(stereo not given)", "values": [{"measurement": "growth AUC", "setting": "[1]", "value": 0.936}, {"measurement": "growth AUC", "setting": "[2]", "value": 0.948}]}
{"smiles": "COc1nn(CSP(=S)(OC)OC)c(=O)s1", "values": [{"measurement": "growth AUC", "setting": "[1]", "value": 1.06}, {"measurement": "growth AUC", "setting": "[2]", "value": 0.985}]}
{"smiles": "CCCN(CCC)c1c([N+](=O)[O-])cc(S(C)(=O)=O)cc1[N+](=O)[O-]", "values": [{"measurement": "growth AUC", "setting": "[1]", "value": 0.894}, {"measurement": "growth AUC", "setting": "[2]", "value": 0.966}]}
{"smiles": "CCOP(=O)(N=C1SCC(C)S1)OCC", "note": "(stereo not given)", "values": [{"measurement": "growth AUC", "setting": "[1]", "value": 0.969}, {"measurement": "growth AUC", "setting": "[2]", "value": 0.987}]}
{"smiles": "CN(C)C(=S)SSC(=S)N(C)C", "values": [{"measurement": "growth AUC", "setting": "[1]", "value": 0.822}, {"measurement": "growth AUC", "setting": "[2]", "value": 0.956}]}
{"smiles": "O=C(NC(=O)c1c(F)cccc1F)Nc1ccc(OC(F)(F)C(F)OC(F)(F)F)c(Cl)c1", "note": "(stereo not given)", "values": [{"measurement": "growth AUC", "setting": "[1]", "value": 1.06}, {"measurement": "growth AUC", "setting": "[2]", "value": 1.01}]}
{"smiles": "COP(=S)(OC)Oc1ccc(SC)c(C)c1", "values": [{"measurement": "growth AUC", "setting": "[1]", "value": 1.03}, {"measurement": "growth AUC", "setting": "[2]", "value": 0.965}]}
{"smiles": "CNC(=O)Oc1cc(C)c(SC)c(C)c1", "values": [{"measurement": "growth AUC", "setting": "[1]", "value": 0.928}, {"measurement": "growth AUC", "setting": "[2]", "value": 0.968}]}
{"smiles": "COc1cc(C)c(C(=O)c2c(OC)ccc(Br)c2C)c(OC)c1OC", "values": [{"measurement": "growth AUC", "setting": "[1]", "value": 0.989}, {"measurement": "growth AUC", "setting": "[2]", "value": 1.01}]}
{"smiles": "CC1(C)[C@H](C=C(Cl)Cl)[C@H]1C(=O)OCc1c(F)c(F)cc(F)c1F", "values": [{"measurement": "growth AUC", "setting": "[1]", "value": 0.946}, {"measurement": "growth AUC", "setting": "[2]", "value": 1.02}]}
{"smiles": "COP(=S)(OC)Oc1ccc(S(=O)(=O)N(C)C)cc1", "values": [{"measurement": "growth AUC", "setting": "[1]", "value": 0.971}, {"measurement": "growth AUC", "setting": "[2]", "value": 1.04}]}
{"smiles": "O=P(OCCCl)(OCCCl)OCCCl", "values": [{"measurement": "growth AUC", "setting": "[1]", "value": 0.928}, {"measurement": "growth AUC", "setting": "[2]", "value": 1.03}]}
{"smiles": "CCOP(=S)(OCC)SCS(=O)CC", "note": "(stereo not given)", "values": [{"measurement": "growth AUC", "setting": "[1]", "value": 0.995}, {"measurement": "growth AUC", "setting": "[2]", "value": 0.976}]}
{"smiles": "O=C(O)c1ccccc1C(=O)Nc1cccc2ccccc12", "values": [{"measurement": "growth AUC", "setting": "[1]", "value": 0.993}, {"measurement": "growth AUC", "setting": "[2]", "value": 0.932}]}
{"smiles": "CCCCN(CC)c1c([N+](=O)[O-])cc(C(F)(F)F)cc1[N+](=O)[O-]", "values": [{"measurement": "growth AUC", "setting": "[1]", "value": 1.04}, {"measurement": "growth AUC", "setting": "[2]", "value": 1.03}]}
{"smiles": "CCC/C(=N\\OCC)C1=C(O)CC(CC(C)SCC)CC1=O", "note": "(stereo not given)", "values": [{"measurement": "growth AUC", "setting": "[1]", "value": 1}, {"measurement": "growth AUC", "setting": "[2]", "value": 1.01}]}
{"smiles": "CSc1nc(NC(C)C)nc(NC(C)C)n1", "values": [{"measurement": "growth AUC", "setting": "[1]", "value": 1.02}, {"measurement": "growth AUC", "setting": "[2]", "value": 1.03}]}
